An excerpt weighted towards active compounds, which were near 2.4% of everything screened.
TLR4-MyD88 BLA – inhibitors of TLR4-MyD88 association in cells, primary screen, cell-based, HeLa CL3-4, BLA complementation, FRET ratio; Toll-like receptor 4 (Homo sapiens) + Myeloid differentiation primary response protein …; HeLa CL3-4 TLR4/MyD88 BLA complementation; inhibition, % at 8.4 µM; 0.18% of 200,000 active; in the data active = inhibition above about 25%
NOD2 RIPK2 PPI – NOD2-RIPK2 binding disruptors in cells, primary screen, fluorescence, CHO cells, BLA complementation. inhibition, % at 4.98 µM. Receptor-interacting serine/threonine-protein kinase 2 (Homo sapiens), O43353. 0.38% of 360,000 active. CCF4 ratio; in the data active = inhibition above about 21%
TLR9-MyD88 block – inhibitors of TLR9-MyD88 association in cells, primary screen, cell-based, CHO, BLA complementation, fluorescence; CCF4 FRET ratio; inhibition, % at 4.98 µM; 0.21% of 340,000 active; AID 504734, 2011;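 active = inhibition above the mean over all tested compounds plus 3 SD, cut at about 21% in these data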
ANO1 activ – TMEM16A chloride channel activators or potentiators, primary screen, cell-based, HTS; AID 623877, 2012; 0.3% of 340,000 active; B-score at 10 µM; Anoctamin-1 (Mus musculus), Q8BHY3; HEK293 TMEM16A/YFP-H148Q/I152L, iodide quench fluorescence; stronger effect = lower value;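 active = fluorescence-ratio B-score plate-corrected deviation score at least 3 library SD below zero, with starting fluorescence score within 5 deviations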;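 also: channel opened by trigger with iodide after compound preincubation; score built on the fluorescence ratio of max minus min over baseline; more negative score means more quench and so TMEM16A activation or potentiation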
TMEM16A inh – TMEM16A chloride channel inhibitors, primary screen, cell-based, HTS. Anoctamin-1 (Mus musculus), Q8BHY3. HEK293 TMEM16A/YFP iodide influx fluorescence, ionomycin. normalized B-score (activity score, 25-100; higher = stronger inhibition) at 10 µM. 1.2% of 310,000 active;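 active = ratio plate-corrected score three or more library SD toward inhibition, starting fluorescence score within five deviations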;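 also: score derived from kinetic fluorescence span divided by baseline fluorescence per well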
m5-HT2A agonist – mouse Htr2a agonists via beta-arrestin recruitment, primary screen, cell-based, luminescence; 0.66% of 360,000 active; CHO-K1 mHTR2A beta-arrestin complementation; percent of 30 µM serotonin response; 5-hydroxytryptamine receptor 2A (Mus musculus), P35363; activation, % at 7.6 µM;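 active = activation above a run cutoff, the mean activation of all tested compounds plus 3 SD, cut at about 14% in these data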
Target sequence (P35363 whole entry, looked up): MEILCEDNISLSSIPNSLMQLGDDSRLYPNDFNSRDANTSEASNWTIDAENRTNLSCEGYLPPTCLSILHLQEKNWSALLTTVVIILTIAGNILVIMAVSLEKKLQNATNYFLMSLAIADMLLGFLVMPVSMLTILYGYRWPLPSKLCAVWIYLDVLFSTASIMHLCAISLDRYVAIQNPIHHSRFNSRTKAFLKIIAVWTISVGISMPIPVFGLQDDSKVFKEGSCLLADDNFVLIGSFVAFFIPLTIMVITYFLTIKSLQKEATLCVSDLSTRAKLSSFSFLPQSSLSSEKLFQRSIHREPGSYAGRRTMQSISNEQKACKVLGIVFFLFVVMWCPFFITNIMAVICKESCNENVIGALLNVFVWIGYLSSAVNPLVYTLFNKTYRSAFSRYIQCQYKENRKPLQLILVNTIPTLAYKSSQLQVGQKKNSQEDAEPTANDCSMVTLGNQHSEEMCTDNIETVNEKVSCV
TMEM16A reconf – TMEM16A chloride channel inhibitors, confirmation, cell-based, re-confirmation. HEK293 TMEM16A/YFP-H148Q, iodide quench fluorescence; ionomycin added to raise cell calcium. 39% of 2,300 active. shares compounds with TMEM16A inh. inhibition, % at 10 µM. AID 652189, 2013;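 active = mean duplicate percent inhibition, scaled so buffer wells are 0 and the reference blocker 100, over three buffer SD above buffer mean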
TMEM16A Ca cntr – calcium mobilization in TMEM16A/YFP HEK293 cells, confirmation, counter-screen for TMEM16A inhibitor project. shares compounds with TMEM16A inh. Fluo4 calcium mobilization. calcium response (% of ionomycin), % at 10 µM. 2% of 2,300 active;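 active = duplicate-averaged calcium signal over 20% of the ionomycin maximum, relative to buffer baseline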;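 also: each well's signal is peak minus trough fluorescence divided by its pre-addition baseline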
YFP-HEK293 quench – iodide YFP quench changes in parental YFP-HEK293, counter-screen for TMEM16A inhibitor project, cell-based. 2,300 tested, under 10 active. YFP ratio F(max-min)/F0 at 10 µM. ionomycin. shares compounds with TMEM16A inh;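 active = yellow fluorescent protein signal ratio exceeding the buffer control mean by over 5 SD of those controls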;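 also: ratio is mean of duplicate wells from kinetic YFP trace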
ClC-1 rat inh – ClC-1 chloride channel inhibition, selectivity assay for TMEM16A inhibitor project, cell-based, voltage-dependent ClC-1. shares compounds with TMEM16A inh. CHO ClC-1-YFP, iodide influx fluorescence quench; iodide control reads 0, buffer control 100. ratio percent, % at 10 µM. 2,300 tested, under 10 active;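 active = duplicate-mean ratio percent above the mean of iodide-only control wells, which defines zero, plus 5 of their SD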;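 also: higher percent means stronger block of ClC-1 iodide influx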
Large screens that a line does not name were inactive (follow-up assays come after a bar, where shown).

Cc1cc(-c2ccc(C(C)C)c(S(=O)(=O)N3CCOc4ccccc43)c2)on1	none (no result: TLR4-MyD88 BLA)
Cc1cccc(OCCC(=O)Nc2ccc(C)c(S(=O)(=O)N3CCCCC3)c2)c1	TMEM16A inh 25 | TMEM16A reconf 34% | TMEM16A Ca cntr inactive | YFP-HEK293 quench inactive | ClC-1 rat inh inactive
Cc1c(C(=O)OCCOc2ccccc2)[nH]c2c1C(=O)CCC2	TMEM16A inh 100 | TMEM16A reconf 25% | TMEM16A Ca cntr inactive | YFP-HEK293 quench inactive | ClC-1 rat inh inactive
CC(=O)C1=C(O)C(=O)N(c2ccc(O)cc2)C1c1ccccc1 (configuration not stated)	none (no result: TLR4-MyD88 BLA)
CSc1cccc(NC(=O)/C=C/c2ccccc2)c1	none
Cc1cc(N2CCN(S(=O)(=O)c3ccc(Cl)c(Cl)c3)CC2)c2ccccc2n1	TMEM16A inh 100 | TMEM16A reconf inactive | TMEM16A Ca cntr inactive | YFP-HEK293 quench inactive | ClC-1 rat inh inactive
CCOC(=O)C1=C(c2ccccc2)N=c2s/c(=C\c3ccco3)c(=O)n2C1c1cccs1 (configuration not stated)	none
N#CC1(Cc2ccc(Cl)cc2)c2ccccc2C=CN1C(=O)c1ccccc1 (configuration not stated)	TMEM16A inh 25 | TMEM16A reconf inactive | TMEM16A Ca cntr inactive | YFP-HEK293 quench inactive | ClC-1 rat inh inactive
O=C(/C=C/c1ccccc1Cl)NCc1ccco1	TMEM16A inh 25 | TMEM16A reconf inactive | TMEM16A Ca cntr inactive | YFP-HEK293 quench inactive | ClC-1 rat inh inactive
CC(Sc1nc(NCc2ccccc2)nc(N(C)C)n1)C(=O)Nc1ccccc1 (configuration not stated)	TMEM16A inh 100 | TMEM16A reconf inactive | TMEM16A Ca cntr inactive | YFP-HEK293 quench inactive | ClC-1 rat inh inactive
COc1ccc(CSc2nc(C)cc(C)c2C#N)cc1	none
O=C(Oc1ccc(Cl)c2ccccc12)N1CCCCC1	TMEM16A inh 25 | TMEM16A reconf inactive | TMEM16A Ca cntr inactive | YFP-HEK293 quench inactive | ClC-1 rat inh inactive
CCO[C@@H]1OC(C(N)=O)=C[C@H](c2coc3ccccc3c2=O)[C@H]1CCCO	TMEM16A inh 25 (no result: TLR4-MyD88 BLA) | TMEM16A reconf inactive | TMEM16A Ca cntr inactive | YFP-HEK293 quench inactive | ClC-1 rat inh inactive
Cc1ccc(Nc2nc(C(=O)NCCCN3CCOCC3)cs2)cc1	none
CC(C)c1nc(SCC(=O)c2ccc(F)cc2)c2ccccc2n1	none
O=c1[nH]c2cc3ccccc3cc2nc1-c1nnnn1Cc1ccccc1	none (no result: TLR4-MyD88 BLA, TLR9-MyD88 block, ANO1 activ, TMEM16A inh)
CC(C(=O)N1CCN(c2ccccc2)CC1)N1C(=O)C2CC=CCC2C1=O (configuration not stated)	TMEM16A inh 25 | TMEM16A reconf inactive | TMEM16A Ca cntr inactive | YFP-HEK293 quench inactive | ClC-1 rat inh inactive
CSc1ccccc1NC(=O)Nc1ccccc1	TMEM16A inh 100 | TMEM16A reconf inactive | TMEM16A Ca cntr inactive | YFP-HEK293 quench inactive | ClC-1 rat inh inactive
CCc1cccc(OCC(=O)Nc2ccc(C)c(S(=O)(=O)N3CCCCCC3)c2)c1	TMEM16A inh 100 (no result: TLR4-MyD88 BLA) | TMEM16A reconf inactive | TMEM16A Ca cntr inactive | YFP-HEK293 quench inactive | ClC-1 rat inh inactive
